MITF inh: MITF inhibitors, primary screen, biochemical, AlphaScreen, human; Microphthalmia-associated transcription factor (Homo sapiens), O75030; AlphaScreen MITF homodimerization, bead proximity signal; inhibition, % at 2.6 µM; 650,000 tested, 0.91% active; in the data active = inhibition above about 50%;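 also: 0% = vehicle wells with protein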
GPR151 ag: activators of human GPR151, primary screen, cell-based, PathHunter beta-arrestin, luminescence. G-protein coupled receptor 151 (Homo sapiens), Q8TDV0. PathHunter beta-arrestin GPR151 cells. activation, % at 11.2 µM. 650,000 tested, 1% active; in the data active = activation above about 4.9%;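 also: 0% = median of compound wells and 100% = cells with positive control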
FBW7 activator: FBW7 E3 ligase activators, primary screen, biochemical, AlphaScreen, human | normalized activity (activation), % at 26.1 µM | 650,000 tested, 0.13% active | AlphaScreen FBW7–phospho-cyclin E peptide binding, activator screen | F-box/WD repeat-containing protein 7 (Homo sapiens), Q969H0 | AID 1259310, 2017; in the data active = normalized activity above about 1.9%;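 also: purified mutant Fbw7 with reduced substrate affinity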
Target sequence (Q969H0 whole entry, looked up): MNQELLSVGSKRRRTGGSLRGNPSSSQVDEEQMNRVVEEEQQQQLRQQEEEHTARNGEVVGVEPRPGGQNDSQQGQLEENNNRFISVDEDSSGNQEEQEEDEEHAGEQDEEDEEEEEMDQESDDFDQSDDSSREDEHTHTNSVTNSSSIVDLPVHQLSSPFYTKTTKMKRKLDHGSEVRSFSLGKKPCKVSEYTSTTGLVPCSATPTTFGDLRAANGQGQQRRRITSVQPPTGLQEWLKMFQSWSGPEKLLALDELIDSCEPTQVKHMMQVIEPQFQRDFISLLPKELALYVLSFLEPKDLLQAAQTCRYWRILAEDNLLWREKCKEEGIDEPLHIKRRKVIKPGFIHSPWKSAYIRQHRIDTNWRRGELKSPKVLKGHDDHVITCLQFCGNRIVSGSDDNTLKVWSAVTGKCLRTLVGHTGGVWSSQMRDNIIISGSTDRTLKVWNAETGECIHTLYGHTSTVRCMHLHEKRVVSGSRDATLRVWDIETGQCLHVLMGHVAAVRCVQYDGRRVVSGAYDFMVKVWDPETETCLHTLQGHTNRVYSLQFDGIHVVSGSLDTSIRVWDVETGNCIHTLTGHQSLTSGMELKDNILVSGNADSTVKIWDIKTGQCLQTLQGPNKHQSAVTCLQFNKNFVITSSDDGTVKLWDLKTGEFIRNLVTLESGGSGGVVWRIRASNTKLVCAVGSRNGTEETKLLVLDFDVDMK
TEAD-YAP inh: TEAD-YAP interaction inhibition, primary screen, TEAD-YAP interaction inhibitor project, luminescence, HEK-TIYL cells. inhibition, % at 9.12 µM. TEAD-Gal4/YAP UAS-luciferase luminescence. 640,000 tested, 1.4% active; in the data active = inhibition above about 32%;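 also: 0% = median of test compound wells and 100% = reference inhibitor wells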
MITF inh conf: MITF inhibitors, retest of hits, confirmation, biochemical, AlphaScreen, triplicate; shares compounds with MITF inh; AlphaScreen MITF homodimerization, biotin/His-MITF beads; inhibition, % at 2.6 µM; AID 1259372, 2018; 4,700 tested, 16% active;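 active = inhibition above a cutoff derived from the DMSO control wells, cut at about 28% in these data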;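 also: 0% = MITF dimer wells with DMSO only; inhibitors lower the bead chemiluminescence by keeping MITF from dimerizing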
AS interf DR: AlphaScreen optical interference compounds, dose response, counter-screen, biochemical, HTS | IC50, µM | 480 tested, 6% active | shares compounds with MITF inh | AlphaScreen optical interference counterscreen, cell-free; call rule not given here
AlphaScreen intf2: AlphaScreen optical interference compounds, counter-screen for MITF inhibitor project, biochemical, triplicate; 4,700 tested, 7.6% active; shares compounds with MITF inh; AID 1259376, 2018; LysRS AlphaScreen counterscreen, signal interference; inhibition, % at 2.6 µM;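 active = inhibition above a cutoff derived from the DMSO control wells, cut at about 30% in these data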
* marks the source's active call; other numbers are inactive results; x = no result shown. Sampled rows, rich in hits. Any-hit rate of the full collection: about 3.4%.

SMILES | MITF inh | GPR151 ag | FBW7 activator | TEAD-YAP inh | MITF inh conf | AlphaScreen intf2 | others
O=C(Cc1ccc(F)cc1)Nc1ccc(Nc2cc(-n3ccnc3)ncn2)cc1 | 10 | -2 | 0 | 13 | x | x
O=C1C(=O)N(c2nccs2)C(c2ccc([N+](=O)[O-])cc2)/C1=C(\O)c1ccc(Cl)cc1 (configuration not stated) | -3 | -1 | 1 | -5 | x | x
CCC(C)N1CCN(C(=O)c2cc(OC)c(OC)c(OC)c2)CC1 (configuration not stated) | 51* | -1 | 0 | -4 | -9 | 0
CCCCOc1ccc(C(=O)Nc2nc(-c3ccc(OC)cc3OC)cs2)cc1 | -12 | 1 | 0 | -1 | x | x
C/C(CC(=O)Nc1cccc2c1CCCC2)=N\NC(=O)c1cccc(O)c1 | 5 | -1 | 0 | 14 | x | x
CN(CC1COc2ccccc2O1)c1nnnn1-c1ccccc1 (configuration not stated) | 2 | 0 | 0 | 3 | x | x
COc1cc(CN2CCN(Cc3cccc(OC)c3OC)CC2)cc(OC)c1 | 27 | 0 | -1 | 2 | x | x
CCOc1ccc(N=Cc2c(C)[nH]n(-c3ccccc3)c2=O)cc1 | 1 | 2 | 0 | 0 | x | x
CCCc1ccc(OCc2nc(-c3ccc(NC(=O)c4ccc5c(c4)OCO5)cc3)no2)cc1 | 11 | -1 | 0 | -22 | x | x
O=C(c1cccnc1)N1CCN(Cc2cccc(F)c2)CC1 | 75* | -1 | 0 | 10 | 15 | 12
Cc1oc(C)c(C(=O)O)c1COc1ccccc1C(=O)O | 51* | -1 | 0 | 2 | 14 | -3
COc1ccc(C(=O)c2cc3c(cc2N)OCCO3)cc1 | 16 | 3 | 0 | 8 | x | x
c1ccc(OCc2nc3ccccc3n2CC2CCN(Cc3ccccn3)CC2)cc1 | 90* | 0 | -1 | 5 | 15 | 23
COc1ccc(CN2CCN(Cc3cccc(C)c3)CC2)c(OC)c1 | 69* | -1 | 0 | -4 | -1 | 3
NS(=O)(=O)c1ccc(N=Cc2cc3c(cc2[N+](=O)[O-])OCO3)cc1 | 64* | 1 | 0 | -2 | 56* | 9 | AS interf DR=>6.5
CC1CCCC(NC(=O)c2ccc(CNS(=O)(=O)c3ccc(Cl)cc3)cc2)C1C (configuration not stated) | -1 | -1 | 0 | 5 | x | x
COc1ccc(OC)c(CN2CCN(Cc3cccc(C)c3)CC2)c1 | 70* | 0 | 0 | 2 | 0 | 0
Cn1c(=O)c2c(SCC(=O)Nc3nccs3)nc(-c3ccco3)nc2n(C)c1=O | 16 | 0 | 0 | 0 | x | x
O=C1N/C(=C/c2cccn2-c2ccccc2)C(=O)N1Cc1ccccc1F | 55* | -1 | 0 | 13 | 3 | 0
COc1ccc(CN2CCN(CCOCCO)CC2)cc1 | 14 | 2 | 0 | 6 | x | x
COC(=O)c1ccc(CN2CCN(Cc3ccc4c(c3)OCO4)CC2)cc1 | 56* | 0 | 0 | 2 | 5 | 1
O=C(c1ccccc1Cl)N1CCN(S(=O)(=O)c2cccc([N+](=O)[O-])c2)CC1 | 14 | 4 | 1 | 17 | x | x
c1ccc(CN2CCC(NCc3ccccn3)CC2)cc1 | 62* | 0 | 0 | 4 | 9 | 16
O=[N+]([O-])c1ccccc1CN1CCC(N2CCCCCC2)CC1 | 79* | 0 | 0 | 6 | 4 | 0
Brc1ccc(/C=N/NC2=NCCCCC2)cc1 | 1 | -1 | 0 | -46 | x | x
SMILES | MITF inh | GPR151 ag | FBW7 activator | TEAD-YAP inh | MITF inh conf | AlphaScreen intf2 | others
FC(F)(F)c1ccccc1CN1CCN(Cc2ccc(Br)cc2)CC1 | 82* | -1 | 0 | -2 | 9 | 23
NC(=S)N/N=C/c1c2ccccc2cc2ccccc12 | 4 | -1 | 1 | 13 | x | x
COCCn1c(SC(C(C)=O)C(=O)N(C)C)nnc1-c1c[nH]c2ccccc12 (configuration not stated) | 3 | 0 | 0 | -9 | x | x
COc1ccc(CN2CCN(Cc3ccco3)CC2)cc1OCc1ccccc1 | 60* | 0 | 0 | 1 | 8 | 8
CCCCN(C)CCCNC(=O)CSCc1ccccc1Cl | 76* | -1 | 0 | 4 | -2 | -1
O=S(=O)(Cc1ccccc1)N1CCN(Cc2ccc(Br)cc2)CC1 | 59* | 2 | 0 | 1 | 10 | 9
Fc1ccccc1CSc1nnnn1-c1ccc2c(c1)OCO2 | 6 | 3 | 0 | -7 | x | x
Cc1cc2nc(/N=C(\N)NC(=O)c3ccccc3)nc(C)c2cc1C | -7 | 0 | 0 | -3 | x | x
CC(C)NCC(=O)Nc1c2c(nc3c1CCC3)CCCC2 | 75* | -1 | 0 | 0 | 1 | -3
COC(=O)c1ccccc1NC(=O)/C(C#N)=C/c1cc(Cl)c(OC)c(OC)c1 | 53* | 1 | 0 | 7 | 3 | 4
O=C(NCc1nnc2n1CCN(Cc1ccc(OC(F)(F)F)cc1)CC2)c1ccccn1 | -6 | -1 | 0 | -6 | x | x
CCOc1ccc(/C=C2\C(=O)ON=C2c2ccccc2)cc1 | 6 | 0 | 0 | -5 | x | x
CC(=O)CCc1ccc(OCCCN2CCN(Cc3ccccc3)CC2)cc1 | 59* | 0 | 0 | 1 | 9 | 6
CCOc1cc(/C=C2/N=C(c3cccs3)OC2=O)ccc1OS(C)(=O)=O | 1 | -1 | 0 | 7 | x | x
NC(=O)COc1ccc2c(C(F)(F)F)cc(=O)oc2c1 | 54* | -1 | 0 | 12 | -23 | 15
COc1ccc(NCc2ccc(O)c3ncccc23)c(OC)c1 | 75* | -1 | -1 | 8 | 46* | 89*
O=C(c1ccco1)N1CCN(Cc2ccccc2Br)CC1 | 60* | 0 | 0 | -40 | 6 | 14
Cc1oc(C(=O)O)cc1CSCCSCc1cc(C(=O)O)oc1C | 52* | 1 | -1 | 1 | 42* | 16 | AS interf DR=>6.5
CC(C)NC(=O)C1CCN(c2nc3ccccc3n3cccc23)CC1 | 1 | 0 | 0 | 1 | x | x
Cc1c(Cc2ccc3c(c2)OCO3)sc(NC(=O)c2ccc([N+](=O)[O-])o2)c1C#N | -3 | 2 | 0 | 4 | x | x
Cc1cccc2c1N(C)/C(=C/c1cccc[n+]1C)C=C2 | -3 | 2 | 0 | 9 | x | x

Source: PubChem BioAssay
